The values below come from publication PMC7862700, “An all-to-all approach to the identification of sequence-specific readers for epigenetic DNA modifications on cytosine”.

Assay in all cases: DAPPL (digital affinity profiling via proximity ligation, sequencing); 10 mM Tris-HCl pH 7.5, 50 mM NaCl, 1 mM DTT, 4% glycerol, room temperature, 30 min; GST-TFs on glutathione beads, 16-mer random dsDNA library, 0.1% formaldehyde crosslink after washing; high values mean tight binding
One assay addresses T1, FLI1 (Homo sapiens, UniProt Q01543 1-452).
T1 sequence: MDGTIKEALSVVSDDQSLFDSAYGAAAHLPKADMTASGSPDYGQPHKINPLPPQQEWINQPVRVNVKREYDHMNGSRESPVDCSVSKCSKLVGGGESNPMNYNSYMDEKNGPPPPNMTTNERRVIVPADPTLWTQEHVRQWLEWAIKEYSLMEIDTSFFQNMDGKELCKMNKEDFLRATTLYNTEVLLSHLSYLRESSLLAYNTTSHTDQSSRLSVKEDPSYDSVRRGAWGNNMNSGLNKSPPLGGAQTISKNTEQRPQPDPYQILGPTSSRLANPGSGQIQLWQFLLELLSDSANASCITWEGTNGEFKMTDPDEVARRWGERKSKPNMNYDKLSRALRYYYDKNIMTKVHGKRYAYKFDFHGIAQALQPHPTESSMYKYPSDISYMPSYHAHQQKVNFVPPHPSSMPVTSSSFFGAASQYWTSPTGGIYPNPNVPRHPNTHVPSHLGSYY
Conditions: protein: recombinant; tags: N-terminal GST; dsDNA, one strand shown. In outline: (§1)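 Binding signal is each hexamer's read frequency for a factor divided by its frequency in the tag-only sample. The factors were GST-fused human transcription factors from yeast, captured on glutathione beads, DNA-barcoded and pooled with that sample. Pools were incubated with 200 nmole of a random double-stranded 16-mer DNA library in Tris/NaCl/DTT/glycerol buffer at room temperature for 30 min, then washed, crosslinked with 0.1% formaldehyde, proximity-ligated with BsaI/T4 ligase (1 h, 37 °C), PCR-amplified and sequenced on an Illumina NextSeq500.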

Another assay concerns the target T2, ELK1 (Homo sapiens, UniProt P19419 1-428).
T2 sequence: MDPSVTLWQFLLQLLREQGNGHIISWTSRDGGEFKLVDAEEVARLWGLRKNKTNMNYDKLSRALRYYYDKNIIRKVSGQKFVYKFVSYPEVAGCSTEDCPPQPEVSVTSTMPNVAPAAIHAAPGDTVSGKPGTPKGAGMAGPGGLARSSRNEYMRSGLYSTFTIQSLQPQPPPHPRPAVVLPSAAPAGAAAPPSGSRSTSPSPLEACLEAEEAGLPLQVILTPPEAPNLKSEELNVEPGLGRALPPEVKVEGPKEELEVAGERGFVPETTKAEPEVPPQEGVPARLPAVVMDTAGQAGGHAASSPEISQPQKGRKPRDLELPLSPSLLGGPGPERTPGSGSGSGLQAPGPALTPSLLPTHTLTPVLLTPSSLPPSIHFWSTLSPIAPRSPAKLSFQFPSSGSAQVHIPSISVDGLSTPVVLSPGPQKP
Conditions: protein: recombinant; tags: N-terminal GST; dsDNA, one strand shown. In outline: as §1

The target in the next assay is T3, GABPA (Homo sapiens, UniProt Q06546 1-454).
T3 sequence: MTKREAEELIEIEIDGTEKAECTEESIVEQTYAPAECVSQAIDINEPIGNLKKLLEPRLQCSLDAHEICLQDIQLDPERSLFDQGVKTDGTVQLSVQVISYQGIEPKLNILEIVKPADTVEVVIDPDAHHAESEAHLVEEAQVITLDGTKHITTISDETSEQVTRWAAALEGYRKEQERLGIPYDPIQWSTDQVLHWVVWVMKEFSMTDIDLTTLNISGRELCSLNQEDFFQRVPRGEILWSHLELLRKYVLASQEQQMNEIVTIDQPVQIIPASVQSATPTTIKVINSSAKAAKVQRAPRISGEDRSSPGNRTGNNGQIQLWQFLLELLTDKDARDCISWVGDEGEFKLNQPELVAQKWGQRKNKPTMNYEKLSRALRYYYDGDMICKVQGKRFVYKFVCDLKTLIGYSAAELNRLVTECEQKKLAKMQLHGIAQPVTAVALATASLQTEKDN
Conditions: protein: recombinant; tags: N-terminal GST; dsDNA, one strand shown. In outline:
as §1

A further assay concerns the target T4, ERG (Homo sapiens, UniProt P11308 1-479).
T4 sequence: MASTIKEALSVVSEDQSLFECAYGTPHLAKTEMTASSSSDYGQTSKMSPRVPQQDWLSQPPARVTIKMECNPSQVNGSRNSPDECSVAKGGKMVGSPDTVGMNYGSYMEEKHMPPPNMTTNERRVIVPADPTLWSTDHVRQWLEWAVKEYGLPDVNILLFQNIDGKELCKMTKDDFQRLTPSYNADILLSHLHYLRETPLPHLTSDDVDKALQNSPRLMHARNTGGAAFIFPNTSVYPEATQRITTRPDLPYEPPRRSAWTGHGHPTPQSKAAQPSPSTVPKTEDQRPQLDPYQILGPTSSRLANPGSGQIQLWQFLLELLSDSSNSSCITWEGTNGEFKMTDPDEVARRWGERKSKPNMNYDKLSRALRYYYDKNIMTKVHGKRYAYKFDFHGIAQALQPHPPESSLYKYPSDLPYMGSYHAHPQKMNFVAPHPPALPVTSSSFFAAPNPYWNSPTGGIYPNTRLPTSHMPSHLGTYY
Conditions: protein: recombinant; tags: N-terminal GST; dsDNA, one strand shown. Put shortly: as §1

The next assay deals with ELF1 (Homo sapiens, UniProt P32519 1-619). Conditions: protein: recombinant; tags: N-terminal GST; dsDNA, one strand shown. In outline: as §1
Another assay deals with T5, EHF (Homo sapiens, UniProt Q9NZC4 1-300).
T5 sequence: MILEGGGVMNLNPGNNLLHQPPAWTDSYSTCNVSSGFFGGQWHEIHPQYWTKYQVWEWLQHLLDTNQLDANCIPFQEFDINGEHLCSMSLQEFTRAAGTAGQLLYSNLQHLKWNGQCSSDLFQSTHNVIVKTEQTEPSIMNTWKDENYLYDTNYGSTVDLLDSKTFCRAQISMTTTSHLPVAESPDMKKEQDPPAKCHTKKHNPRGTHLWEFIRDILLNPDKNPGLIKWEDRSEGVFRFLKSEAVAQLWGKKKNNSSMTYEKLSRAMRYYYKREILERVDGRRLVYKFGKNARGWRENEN
Conditions: protein: recombinant; tags: N-terminal GST; dsDNA, one strand shown. In outline: as §1

A further assay deals with SPI1 (Homo sapiens, UniProt P17947 1-270). Conditions: protein: recombinant; tags: N-terminal GST; dsDNA, one strand shown. In outline:
as §1

The target in another assay is SPIB (Homo sapiens, UniProt Q01892 1-262). Conditions: protein: recombinant; tags: N-terminal GST; dsDNA, one strand shown. Put shortly:
as §1

The target in the next assay is T6, ELK3 (Homo sapiens, UniProt P41970 1-407).
T6 sequence: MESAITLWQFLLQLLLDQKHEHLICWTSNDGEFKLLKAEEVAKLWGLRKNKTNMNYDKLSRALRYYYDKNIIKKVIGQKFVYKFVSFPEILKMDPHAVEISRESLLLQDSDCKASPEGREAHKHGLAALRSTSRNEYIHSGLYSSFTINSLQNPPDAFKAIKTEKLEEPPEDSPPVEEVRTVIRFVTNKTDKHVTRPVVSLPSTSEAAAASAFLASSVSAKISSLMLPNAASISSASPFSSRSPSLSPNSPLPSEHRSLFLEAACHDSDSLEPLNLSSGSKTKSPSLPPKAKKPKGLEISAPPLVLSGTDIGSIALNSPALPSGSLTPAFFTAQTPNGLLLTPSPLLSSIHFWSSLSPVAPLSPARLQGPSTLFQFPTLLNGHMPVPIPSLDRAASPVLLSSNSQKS
Conditions: protein: recombinant; tags: N-terminal GST; dsDNA, one strand shown. Put shortly: as §1

The next assay concerns the target T7, FEV (Homo sapiens, UniProt Q99581 1-238).
T7 sequence: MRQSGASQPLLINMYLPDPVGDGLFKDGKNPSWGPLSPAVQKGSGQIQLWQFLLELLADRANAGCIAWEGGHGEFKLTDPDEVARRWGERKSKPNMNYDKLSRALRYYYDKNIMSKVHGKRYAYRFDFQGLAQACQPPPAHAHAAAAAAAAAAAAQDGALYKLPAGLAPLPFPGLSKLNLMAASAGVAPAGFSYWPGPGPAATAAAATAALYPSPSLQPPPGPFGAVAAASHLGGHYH
Conditions: protein: recombinant; tags: N-terminal GST; dsDNA, one strand shown. In outline:
as §1

The next assay has as its target ETV5 (Homo sapiens, UniProt P41161 1-510). Conditions: protein: recombinant; tags: N-terminal GST; dsDNA, one strand shown. In outline: as §1
Another assay deals with HSF1 (Homo sapiens, UniProt Q00613 1-529). Conditions: protein: recombinant; tags: N-terminal GST; chain copies: 3; dsDNA, one strand shown. Put shortly: as §1
For the next assay, the target named is T8, SPIC (Homo sapiens, UniProt Q8N5J4 1-248).
T8 sequence: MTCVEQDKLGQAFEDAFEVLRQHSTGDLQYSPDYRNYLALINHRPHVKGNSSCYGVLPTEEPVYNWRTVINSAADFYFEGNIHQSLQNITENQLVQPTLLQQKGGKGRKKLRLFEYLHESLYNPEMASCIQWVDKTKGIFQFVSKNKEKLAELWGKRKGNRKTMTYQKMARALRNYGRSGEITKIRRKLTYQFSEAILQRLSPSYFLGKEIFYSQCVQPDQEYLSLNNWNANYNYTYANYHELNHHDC
Conditions: protein: recombinant; tags: N-terminal GST; dsDNA, one strand shown. In outline: as §1

Another assay has as its target ELF4 (Homo sapiens, UniProt Q99607 1-663). Conditions: protein: recombinant; tags: N-terminal GST; dsDNA, one strand shown. Put shortly:
as §1

Another assay concerns the target T9, ELK4 (Homo sapiens, UniProt P28324-2 1-405).
T9 sequence: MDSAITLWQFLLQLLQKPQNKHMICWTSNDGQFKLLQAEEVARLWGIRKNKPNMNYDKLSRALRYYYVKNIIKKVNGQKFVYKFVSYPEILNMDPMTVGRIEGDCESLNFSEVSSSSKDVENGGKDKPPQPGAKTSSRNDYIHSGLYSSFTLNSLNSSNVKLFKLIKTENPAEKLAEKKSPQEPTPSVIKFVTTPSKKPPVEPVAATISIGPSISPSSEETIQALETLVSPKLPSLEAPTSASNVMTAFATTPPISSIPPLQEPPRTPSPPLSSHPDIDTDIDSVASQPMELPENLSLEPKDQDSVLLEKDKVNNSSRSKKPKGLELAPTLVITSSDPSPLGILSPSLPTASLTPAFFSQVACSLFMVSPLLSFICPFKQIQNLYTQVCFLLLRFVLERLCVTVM
Conditions: protein: recombinant; tags: N-terminal GST; dsDNA, one strand shown. In outline: as §1

The target in another assay is T10, ETV2 (Homo sapiens, UniProt O00321 1-342).
T10 sequence: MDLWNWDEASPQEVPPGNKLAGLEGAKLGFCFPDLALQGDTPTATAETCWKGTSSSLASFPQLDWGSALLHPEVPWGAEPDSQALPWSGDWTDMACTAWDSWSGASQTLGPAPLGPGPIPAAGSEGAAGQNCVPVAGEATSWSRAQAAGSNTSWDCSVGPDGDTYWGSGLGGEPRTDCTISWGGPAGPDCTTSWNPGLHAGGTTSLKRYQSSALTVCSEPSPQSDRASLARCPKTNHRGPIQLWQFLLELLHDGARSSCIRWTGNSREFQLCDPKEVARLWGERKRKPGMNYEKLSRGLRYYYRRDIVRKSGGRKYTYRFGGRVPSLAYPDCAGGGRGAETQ
Conditions: protein: recombinant; tags: N-terminal GST; dsDNA, one strand shown. Put shortly: as §1

For another assay, the target named is T11, ELF3 (Homo sapiens, UniProt P78545 1-371).
T11 sequence: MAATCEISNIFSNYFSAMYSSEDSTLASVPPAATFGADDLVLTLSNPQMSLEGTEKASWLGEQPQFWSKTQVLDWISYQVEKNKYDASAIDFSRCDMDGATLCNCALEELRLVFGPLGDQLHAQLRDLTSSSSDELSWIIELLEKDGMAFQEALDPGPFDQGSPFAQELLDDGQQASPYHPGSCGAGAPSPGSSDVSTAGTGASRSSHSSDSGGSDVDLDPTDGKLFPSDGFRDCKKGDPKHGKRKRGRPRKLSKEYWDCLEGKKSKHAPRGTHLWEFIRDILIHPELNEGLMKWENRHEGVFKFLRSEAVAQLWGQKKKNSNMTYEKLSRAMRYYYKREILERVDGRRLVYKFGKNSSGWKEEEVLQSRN
Conditions: protein: recombinant; tags: N-terminal GST; dsDNA, one strand shown. In outline:
as §1

Another assay deals with CRX (Homo sapiens, UniProt O43186 1-299). Conditions: protein: recombinant; tags: N-terminal GST; dsDNA, one strand shown. Put shortly: as §1
A further assay deals with ETV1 (Homo sapiens, UniProt P50549 1-477). Conditions: protein: recombinant; tags: N-terminal GST; dsDNA, one strand shown. In outline:
as §1

Sequence of ETV1 (P50549 whole entry): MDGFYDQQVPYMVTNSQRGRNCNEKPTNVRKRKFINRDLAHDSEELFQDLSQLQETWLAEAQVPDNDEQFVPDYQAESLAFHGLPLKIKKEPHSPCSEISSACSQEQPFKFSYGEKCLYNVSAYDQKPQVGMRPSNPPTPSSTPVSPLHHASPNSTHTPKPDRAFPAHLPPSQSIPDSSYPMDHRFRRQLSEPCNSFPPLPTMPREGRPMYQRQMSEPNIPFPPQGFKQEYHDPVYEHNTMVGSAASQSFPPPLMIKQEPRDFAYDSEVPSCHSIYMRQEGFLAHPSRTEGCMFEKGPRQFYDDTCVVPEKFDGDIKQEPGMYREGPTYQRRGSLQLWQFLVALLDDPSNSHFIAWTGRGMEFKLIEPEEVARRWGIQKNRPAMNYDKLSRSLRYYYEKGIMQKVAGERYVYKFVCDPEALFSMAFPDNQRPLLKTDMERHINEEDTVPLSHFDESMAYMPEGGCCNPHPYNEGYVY
Sequence of ELF4 (Q99607 whole entry): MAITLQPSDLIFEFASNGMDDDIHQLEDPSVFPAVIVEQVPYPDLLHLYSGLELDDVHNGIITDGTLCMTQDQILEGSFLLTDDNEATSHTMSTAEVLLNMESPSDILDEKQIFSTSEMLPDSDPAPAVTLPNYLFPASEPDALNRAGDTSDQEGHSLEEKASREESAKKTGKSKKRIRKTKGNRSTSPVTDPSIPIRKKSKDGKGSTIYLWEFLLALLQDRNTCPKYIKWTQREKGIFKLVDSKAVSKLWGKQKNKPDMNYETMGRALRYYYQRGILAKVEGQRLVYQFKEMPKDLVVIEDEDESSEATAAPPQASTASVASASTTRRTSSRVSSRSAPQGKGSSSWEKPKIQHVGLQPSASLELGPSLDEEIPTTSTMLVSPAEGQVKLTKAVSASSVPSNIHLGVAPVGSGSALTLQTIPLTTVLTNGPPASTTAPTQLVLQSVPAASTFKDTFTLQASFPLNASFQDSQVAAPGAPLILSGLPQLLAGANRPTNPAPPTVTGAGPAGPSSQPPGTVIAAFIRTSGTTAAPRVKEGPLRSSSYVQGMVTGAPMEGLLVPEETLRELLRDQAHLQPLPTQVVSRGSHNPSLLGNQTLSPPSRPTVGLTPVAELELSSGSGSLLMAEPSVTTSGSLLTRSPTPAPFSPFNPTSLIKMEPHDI
Sequence of SPIB (Q01892 whole entry): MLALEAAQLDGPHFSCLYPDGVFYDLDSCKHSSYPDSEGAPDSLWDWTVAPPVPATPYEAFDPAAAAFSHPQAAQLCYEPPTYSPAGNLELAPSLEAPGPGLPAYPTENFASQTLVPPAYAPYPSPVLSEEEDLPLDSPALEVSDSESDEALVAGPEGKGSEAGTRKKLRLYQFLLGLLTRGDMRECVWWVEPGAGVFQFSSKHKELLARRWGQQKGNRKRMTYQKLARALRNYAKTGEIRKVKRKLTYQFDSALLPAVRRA
Sequence of ELF1 (P32519 whole entry): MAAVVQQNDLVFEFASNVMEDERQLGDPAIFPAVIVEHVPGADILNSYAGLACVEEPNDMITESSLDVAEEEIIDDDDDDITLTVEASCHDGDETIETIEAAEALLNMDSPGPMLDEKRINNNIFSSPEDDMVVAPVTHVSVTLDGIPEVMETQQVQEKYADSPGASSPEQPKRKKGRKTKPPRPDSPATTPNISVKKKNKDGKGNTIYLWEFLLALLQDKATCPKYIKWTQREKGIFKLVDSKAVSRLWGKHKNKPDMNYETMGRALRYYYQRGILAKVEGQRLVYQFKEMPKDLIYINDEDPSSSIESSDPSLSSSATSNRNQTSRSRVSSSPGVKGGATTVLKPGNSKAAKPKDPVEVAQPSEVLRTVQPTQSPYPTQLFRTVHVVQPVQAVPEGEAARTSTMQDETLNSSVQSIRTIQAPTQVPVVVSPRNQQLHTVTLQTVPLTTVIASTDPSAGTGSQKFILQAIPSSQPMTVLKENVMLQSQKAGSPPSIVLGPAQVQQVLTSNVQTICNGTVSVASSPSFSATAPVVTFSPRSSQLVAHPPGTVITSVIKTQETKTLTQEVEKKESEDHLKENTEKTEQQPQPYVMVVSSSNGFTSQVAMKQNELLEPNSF
Sequence of ETV5 (P41161 whole entry): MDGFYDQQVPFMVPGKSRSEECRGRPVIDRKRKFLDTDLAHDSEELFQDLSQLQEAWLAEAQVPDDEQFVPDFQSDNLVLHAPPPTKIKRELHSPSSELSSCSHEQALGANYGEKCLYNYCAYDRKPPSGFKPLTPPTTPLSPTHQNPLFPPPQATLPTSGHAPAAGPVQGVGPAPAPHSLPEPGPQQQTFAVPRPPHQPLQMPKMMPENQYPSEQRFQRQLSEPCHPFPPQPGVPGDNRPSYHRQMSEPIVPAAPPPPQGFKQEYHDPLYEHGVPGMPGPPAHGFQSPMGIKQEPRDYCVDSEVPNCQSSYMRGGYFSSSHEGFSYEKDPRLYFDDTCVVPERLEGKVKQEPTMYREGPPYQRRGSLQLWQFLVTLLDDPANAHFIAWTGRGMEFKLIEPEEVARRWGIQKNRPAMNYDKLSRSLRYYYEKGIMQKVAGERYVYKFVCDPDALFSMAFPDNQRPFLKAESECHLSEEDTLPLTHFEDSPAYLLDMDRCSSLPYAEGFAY
Sequence of CRX (O43186 whole entry): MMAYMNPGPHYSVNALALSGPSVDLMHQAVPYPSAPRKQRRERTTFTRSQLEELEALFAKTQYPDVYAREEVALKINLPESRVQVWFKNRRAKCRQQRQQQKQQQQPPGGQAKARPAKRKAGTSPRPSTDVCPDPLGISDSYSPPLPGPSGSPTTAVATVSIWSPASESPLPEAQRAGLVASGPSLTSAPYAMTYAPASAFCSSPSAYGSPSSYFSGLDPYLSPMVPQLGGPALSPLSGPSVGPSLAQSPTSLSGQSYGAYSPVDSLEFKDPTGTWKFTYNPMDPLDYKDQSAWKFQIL
Sequence of HSF1 (Q00613 whole entry): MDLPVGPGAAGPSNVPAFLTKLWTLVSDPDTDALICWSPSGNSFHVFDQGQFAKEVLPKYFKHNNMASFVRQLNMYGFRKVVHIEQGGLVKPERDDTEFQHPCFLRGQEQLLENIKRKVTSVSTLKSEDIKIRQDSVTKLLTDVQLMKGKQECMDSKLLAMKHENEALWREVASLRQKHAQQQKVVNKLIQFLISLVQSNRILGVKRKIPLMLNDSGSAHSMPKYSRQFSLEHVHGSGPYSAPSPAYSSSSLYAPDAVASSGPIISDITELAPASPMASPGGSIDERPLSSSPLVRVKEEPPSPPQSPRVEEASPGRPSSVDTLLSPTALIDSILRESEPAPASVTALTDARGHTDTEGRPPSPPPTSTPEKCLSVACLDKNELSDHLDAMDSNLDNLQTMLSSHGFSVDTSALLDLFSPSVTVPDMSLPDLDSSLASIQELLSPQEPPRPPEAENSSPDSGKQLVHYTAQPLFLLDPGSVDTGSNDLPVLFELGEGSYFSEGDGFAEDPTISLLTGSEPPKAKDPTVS

Regarding TTGTAC, the binding signal with FLI1 was 1.37 fold enrichment (6-mer frequency, TF over GST control); in the assay with ELK1, 1.51 fold enrichment (6-mer frequency, TF over GST control); in the assay with GABPA, 1.32 fold enrichment (6-mer frequency, TF over GST control); in the assay with ERG it was 1.33 fold enrichment (6-mer frequency, TF over GST control); with ELF1 it was 1.41 fold enrichment (6-mer frequency, TF over GST control); with EHF, 1.33 fold enrichment (6-mer frequency, TF over GST control). Besides, the binding signal with SPI1 is 1.39 fold enrichment (6-mer frequency, TF over GST control); with SPIB it was 1.44 fold enrichment (6-mer frequency, TF over GST control); with ELK3, 1.18 fold enrichment (6-mer frequency, TF over GST control); with FEV it was 1.52 fold enrichment (6-mer frequency, TF over GST control); with ETV5, 1.48 fold enrichment (6-mer frequency, TF over GST control); with HSF1, 1.24 fold enrichment (6-mer frequency, TF over GST control). In addition, the binding signal was 1.46 fold enrichment (6-mer frequency, TF over GST control) in the assay with SPIC; 1.47 fold enrichment (6-mer frequency, TF over GST control) with ELF4; 1.55 fold enrichment (6-mer frequency, TF over GST control) with ELK4; 1.48 fold enrichment (6-mer frequency, TF over GST control) with ETV2; 1.39 fold enrichment (6-mer frequency, TF over GST control) with ELF3; 1.2 fold enrichment (6-mer frequency, TF over GST control) with CRX. Also, in the assay with ETV1, the binding signal is 1.24 fold enrichment (6-mer frequency, TF over GST control).
